# Measured values published in the supplement of paper PMC8728848.
# The sample as a whole holds a higher share of the strongest signals than the screen did.
# B1: DC-ASGPR L+GEE (Homo sapiens) (protein)
# chain: MTRTYENFQYLENKVKVQGFKNGPLPLQSLLQRLRSGPCHLLLSLGLGLLLLVIICVVGFQNSKFQRDLVTLRTDFSNFTSNTVAEIQALTSQGSSLEETIASLKAEVEGFKQERQAGVSELQEHTTQKAHLGHCPHCPSVCVPVHSEMLLRVQQLVQDLKKLTCQVATLNNNGEEASTEGTCCPVNWVEHQDSCYWFSHSGMSWAEAEKYCQLKNAHLVVINSREEQNFVQKYLGSAYTWMGLSDPEGAWKWVDGTDYATGFQNWKPGQPDDWQGHGLGGGEDCAHFHPDGRWNDDVCQRPYHWVCEAGLGQTSQESH
# Assays:
# Assay in all cases: glycan array binding signal (z-score within array); higher = stronger binding
# Conditions in all cases: glycan notation: IUPAC condensed, linker removed
# [1] = biological target: Fuc(a1-2)Gal(b1-3)GlcNAc(b1-2)Man(a1-3)[Fuc(a1-2)Gal(b1-3)GlcNAc(b1-2)Man(a1-6)]Man(b1-4)GlcNAc(b1-4)[Fuc(a1-6)]GlcNAc
# Summary of the method: (§1)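 The binding signal is a Z-score computed within each array. Data were drawn from 3228 arrays in the Consortium for Functional Glycomics database, restricted to those with a known protein sequence. Scores were averaged over arrays of the same protein sequence at different concentrations or buffers, and over linkers, and negative values can be taken as non-binding.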
# [2] = biological target: Fuc(a1-2)Gal(b1-4)GlcNAc(b1-3)Gal(b1-4)GlcNAc(b1-2)Man(a1-3)[Fuc(a1-2)Gal(b1-4)GlcNAc(b1-3)Gal(b1-4)GlcNAc(b1-2)Man(a1-6)]Man(b1-4)GlcNAc(b1-4)GlcNAc
# Summary of the method: as §1
# [3] = biological target: Fuc(a1-2)[Gal(a1-3)]Gal(b1-3)GlcNAc(b1-6)GalNAc
# Summary of the method: as §1
# [4] = biological target: Fuc(a1-2)[Gal(a1-3)]Gal(b1-4)GlcNAc(b1-6)GalNAc
# Summary of the method: as §1
# [5] = biological target: Fuc(a1-2)[GalNAc(a1-3)]Gal(b1-4)GlcNAc(b1-2)Man
# Summary of the method: as §1
# [6] = biological target: Fuc(a1-2)[GalNAc(a1-3)]Gal(b1-4)GlcNAc(b1-6)GalNAc
# Summary of the method: as §1
# [7] = biological target: Fuc(a1-2)[GalNAc(b1-3)]Gal
# Summary of the method: as §1
# Gal(a1-3)Gal = biological target: Gal(a1-3)Gal
# Summary of the method: as §1
# [8] = biological target: Gal(a1-3)Gal(b1-4)GlcNAc(b1-6)GalNAc
# Summary of the method: as §1
# [9] = biological target: Gal(a1-3)Gal(b1-4)[Fuc(a1-3)]GlcNAc(b1-2)Man(a1-3)[Gal(a1-3)Gal(b1-4)[Fuc(a1-3)]GlcNAc(b1-2)Man(a1-6)]Man(b1-4)GlcNAc(b1-4)GlcNAc
# Summary of the method: as §1
# Gal(a1-3)GalNAc = biological target: Gal(a1-3)GalNAc
# Summary of the method: as §1
# [10] = biological target: Gal(a1-3)[Gal(a1-4)]Gal(b1-4)GlcNAc
# Summary of the method: as §1
# Gal(a1-4)Gal(b1-4)Glc = biological target: Gal(a1-4)Gal(b1-4)Glc
# Summary of the method: as §1
# [11] = biological target: Gal(b1-3)GlcNAc(b1-2)Man(a1-3)[Gal(b1-3)GlcNAc(b1-2)Man(a1-6)]Man(b1-4)GlcNAc(b1-4)[Fuc(a1-6)]GlcNAc
# Summary of the method: as §1
# [12] = biological target: Gal(b1-3)GlcNAc(b1-6)Gal(b1-4)GlcNAc
# Summary of the method: as §1
# [13] = biological target: Gal(b1-3)GlcNAc(b1-6)GalNAc
# Summary of the method: as §1
# [14] = biological target: Gal(b1-3)[Fuc(a1-4)]GlcNAc(b1-3)Gal(b1-3)[Fuc(a1-4)]GlcNAc
# Summary of the method: as §1
# [15] = biological target: Gal(b1-3)[Neu5Ac(a2-6)]GlcNAc(b1-4)Gal(b1-4)Glc
# Summary of the method: as §1
# [16] = biological target: Gal(b1-4)GlcNAc(b1-2)Man(a1-3)[Gal(b1-4)GlcNAc(b1-2)Man(a1-6)][Gal(b1-4)GlcNAc(b1-4)]Man(b1-4)GlcNAc(b1-4)[Fuc(a1-6)]GlcNAc
# Summary of the method: as §1
# [17] = biological target: Gal(b1-4)GlcNAc(b1-3)Gal(b1-4)GlcNAc(b1-2)[Gal(b1-4)GlcNAc(b1-3)Gal(b1-4)GlcNAc(b1-6)]Man(a1-6)[Gal(b1-4)GlcNAc(b1-3)Gal(b1-4)GlcNAc(b1-2)Man(a1-3)]Man(b1-4)GlcNAc(b1-4)[Fuc(a1-6)]GlcNAc
# Summary of the method: as §1
# [18] = biological target: Gal(b1-4)GlcNAc(b1-3)Gal(b1-4)GlcNAc(b1-3)Gal(b1-4)GlcNAc(b1-2)[Gal(b1-4)GlcNAc(b1-3)Gal(b1-4)GlcNAc(b1-3)Gal(b1-4)GlcNAc(b1-6)]Man(a1-6)[Gal(b1-4)GlcNAc(b1-3)Gal(b1-4)GlcNAc(b1-3)Gal(b1-4)GlcNAc(b1-2)Man(a1-3)]Man(b1-4)GlcNAc(b1-4)[Fuc(a1-6)]GlcNAc
# Summary of the method: as §1
# [19] = biological target: Gal(b1-4)GlcNAc(b1-3)Gal(b1-4)GlcNAc(b1-3)Gal(b1-4)GlcNAc(b1-3)Gal(b1-4)GlcNAc(b1-2)[Gal(b1-4)GlcNAc(b1-3)Gal(b1-4)GlcNAc(b1-3)Gal(b1-4)GlcNAc(b1-3)Gal(b1-4)GlcNAc(b1-6)]Man(a1-6)[Gal(b1-4)GlcNAc(b1-3)Gal(b1-4)GlcNAc(b1-3)Gal(b1-4)GlcNAc(b1-3)Gal(b1-4)GlcNAc(b1-2)Man(a1-3)]Man(b1-4)GlcNAc(b1-4)[Fuc(a1-6)]GlcNAc
# Summary of the method: as §1
# [20] = biological target: Gal(b1-4)GlcNAc(b1-3)Gal(b1-4)GlcNAc(b1-3)Gal(b1-4)GlcNAc(b1-3)Gal(b1-4)GlcNAc(b1-3)Gal(b1-4)GlcNAc(b1-3)Gal(b1-4)GlcNAc(b1-2)Man(a1-3)[Gal(b1-4)GlcNAc(b1-3)Gal(b1-4)GlcNAc(b1-3)Gal(b1-4)GlcNAc(b1-3)Gal(b1-4)GlcNAc(b1-3)Gal(b1-4)GlcNAc(b1-3)Gal(b1-4)GlcNAc(b1-2)Man(a1-6)]Man(b1-4)GlcNAc(b1-4)GlcNAc
# Summary of the method: as §1
# [21] = biological target: Gal(b1-4)GlcNAc(b1-6)[Gal(b1-4)GlcNAc(b1-3)]GalNAc
# Summary of the method: as §1
# Gal3S(b1-3)GalNAc = biological target: Gal3S(b1-3)GalNAc
# Summary of the method: as §1
# [22] = biological target: Gal3S(b1-4)[Fuc(a1-3)]GlcNAc6S
# Summary of the method: as §1
# GalNAc(b1-3)Gal = biological target: GalNAc(b1-3)Gal
# Summary of the method: as §1
binder,measurement,setting,value
B1,glycan array binding signal (z-score),[1],-0.314
same,glycan array binding signal (z-score),[2],0.538
same,glycan array binding signal (z-score),[3],2.67
same,glycan array binding signal (z-score),[4],-0.492
same,glycan array binding signal (z-score),[5],0.54
same,glycan array binding signal (z-score),[6],3.41
same,glycan array binding signal (z-score),[7],3.61
same,glycan array binding signal (z-score),Gal(a1-3)Gal,0.243
same,glycan array binding signal (z-score),[8],3.21
same,glycan array binding signal (z-score),[9],0.091
same,glycan array binding signal (z-score),Gal(a1-3)GalNAc,-0.254
same,glycan array binding signal (z-score),[10],-0.371
same,glycan array binding signal (z-score),Gal(a1-4)Gal(b1-4)Glc,-0.702
same,glycan array binding signal (z-score),[11],-0.527
same,glycan array binding signal (z-score),[12],-0.073
same,glycan array binding signal (z-score),[13],3.3
same,glycan array binding signal (z-score),[14],-0.093
same,glycan array binding signal (z-score),[15],-0.382
same,glycan array binding signal (z-score),[16],-0.406
same,glycan array binding signal (z-score),[17],-0.323
same,glycan array binding signal (z-score),[18],0.024
same,glycan array binding signal (z-score),[19],2.52
same,glycan array binding signal (z-score),[20],0.991
same,glycan array binding signal (z-score),[21],-0.432
same,glycan array binding signal (z-score),Gal3S(b1-3)GalNAc,0.442
same,glycan array binding signal (z-score),[22],0.135
same,glycan array binding signal (z-score),GalNAc(b1-3)Gal,3.04
